# Only a selection was taken, and hits are over-represented in it overall.
# Sm TGR inh: S. mansoni TGR enzyme inhibition; Potency, µM (series often up to 114 µM), hits mostly inhibitors; purified TGR, DTNB reduction, TNB absorbance 405 nm; actives 3% (n = 360,000); Q962Y6; also: nearly all actives have a fitted effect of over 60% in size
#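 First, TGR (20 nM dispensed) and NADPH were mixed with compound. Second, a 15 min room-temperature incubation followed. Third, further NADPH and then DTNB were added to start the reaction. Finally, TNB absorbance was monitored kinetically.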
# FBPA Giardia inh: Giardia lamblia aldolase inhibition. Potency, µM (top dose mostly 59.6 µM), hits mostly inhibitors. purified Giardia FBPA. actives 0.71% (n = 290,000). A8B2U2; also: nearly all actives have a fitted effect of over 55% in size
#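 40 nM FBPA preincubated 10 min at RT with compound (up to 57.5 uM final), then substrate plus GAPDH/TPI/NAD/arsenate coupling and diaphorase/resazurin added. Fluorescence read after 20 min at RT, 525/598 nm.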
# LmPK inh: inhibitors of Leishmania mexicana pyruvate kinase; purified LmPK, Kinase-Glo ATP luminescence, 1 h; Potency, µM (doses to about 57.5 µM), most hits filed as inhibitors; actives 0.37% (n = 290,000)
# Target sequence (Q27686 whole entry, looked up): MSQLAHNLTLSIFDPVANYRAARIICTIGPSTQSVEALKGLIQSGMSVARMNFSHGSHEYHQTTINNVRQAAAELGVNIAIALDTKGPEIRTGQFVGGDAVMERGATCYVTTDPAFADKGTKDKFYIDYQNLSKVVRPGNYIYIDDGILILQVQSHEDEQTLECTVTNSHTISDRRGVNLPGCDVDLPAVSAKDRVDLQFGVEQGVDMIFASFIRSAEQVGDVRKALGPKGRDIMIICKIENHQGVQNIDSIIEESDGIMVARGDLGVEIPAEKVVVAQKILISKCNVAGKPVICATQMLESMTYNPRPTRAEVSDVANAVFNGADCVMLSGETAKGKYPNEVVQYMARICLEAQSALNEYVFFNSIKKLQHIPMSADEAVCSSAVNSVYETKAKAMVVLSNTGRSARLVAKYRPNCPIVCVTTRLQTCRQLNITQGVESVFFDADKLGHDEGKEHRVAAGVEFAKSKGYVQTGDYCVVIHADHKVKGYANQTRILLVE
#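 Screened at intermediate enzyme activity to detect both inhibitors and activators: LmPK at 0.1 nM, with a 0.5 nM enzyme column as activation reference. PEP 0.5 mM, ADP 0.1 mM; ATP detected by luminescence after 1 h.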
# TbPYK inhibitor: blocks Trypanosoma brucei pyruvate kinase. TbPYK enzyme, Kinase-Glo Plus ATP luminescence, 45 min. Potency, µM (series often up to 76.8 µM), usual class: inhibitors. actives 0.12% (n = 410,000). Q57TT1; also: nearly all actives have a fitted effect of over 50% in size
#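 Screened from lowest to highest concentration, compounds were pinned into TbPYK/substrate mixtures, and ADP (130 uM final) was added. Plates sat at room temperature for 45 min prior to Kinase-Glo Plus detection by luminescence.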
# Shiga inhibitor: blocks Shiga toxin action in Vero cells | inhibition, % at 38.7 µM | actives 9.2% (n = 290,000) | Vero cells, Shiga toxin protein synthesis inhibition reporter | AID 2315; in the data active = inhibition mostly above about 28%, no sharp cut-off; inactive = mostly below about 43%
# CHX counter: counter-screen for Shiga toxin inhibitors: cycloheximide protein synthesis inhibition; cell reporter, cycloheximide protein synthesis inhibition counterscreen; max response, %; actives 12% (n = 300,000); AID 2314; in the data active = max response mostly above about 13%, no sharp cut-off; inactive = mostly below about 14%; also: read at 38.3 µM for the half of the compounds with a filed dose
# A number is an active result; 0 = inactive; ? = inconclusive; - = no result given; [ ] = another dose, or the depositor's remark. Unless noted, calls follow the shape of the dose curve; as a rule, active = well fitted curve in the direction sought with a large enough effect; inconclusive = small, poorly fitted or top-dose-only effect, or another doubt; inactive = no such curve, though single readings can be large; an effect the other way counts as inactive or inconclusive.
SMILES,Sm TGR inh,FBPA Giardia inh,LmPK inh,TbPYK inhibitor,Shiga inhibitor,CHX counter
Cc1ccc(-c2nc3cnccn3c2Nc2ccc3c(c2)OCO3)o1,50µM,0,0,0,0,0
CCc1ccc(S(=O)(=O)c2cn(C)c3cc(F)c(F)cc3c2=O)cc1,0,-,-,0,-,-
COc1ccc(OC)c(-n2c(-c3cc(-c4ccccc4)n[nH]3)n[nH]c2=S)c1,0,0,10µM,?,0,0
Cc1ccc(Cl)cc1N1CCN(C(=O)C2CCN(Cc3nc(-c4ccc(Cl)cc4)oc3C)CC2)CC1,0,-,-,0,-,-
Cc1cc(C(=O)NCCCN2CCCC2=O)cs1,0,0,0,0,0,0
COc1ccc(-c2nn(-c3ccccc3)cc2/C=C/C(=O)O)cc1[N+](=O)[O-],0,0,0,0,0,13
COc1ccc(-c2csc(NC(C)=O)n2)cc1OC,0,0,0,0,0,21.2
O=[N+]([O-])c1ccc(N/N=C/c2cccc(O)c2O)cc1,0,0,0,0,-,27.3
CCC(=O)Nc1cccc(C(=O)Nc2nccs2)c1,0,0,0,0,0,0
CC(=O)NCC1CCCN(C(=O)c2oc3c(F)cccc3c2C)C1 (configuration not stated),0,0,0,0,0,0
O=C(CNCc1ccccc1)NC1C2CC3CC(C2)CC1C3 (configuration not stated),0,0,0,0,-,14.1
C=CCN1CC[C@]23c4c5ccc(O)c4OC2C(=O)CC[C@]3(O)C1C5 (some centres not stated),-,0,-,-,-,-
Cn1c(C(=O)c2ccccc2)nc2ccccc21,0,0,0,0,58.4,26.1
O=C(CNCc1ccccc1)Nc1ccc(Cl)cc1,0,0,0,0,78.6,28.4
Cc1cc(Cl)ccc1N(CC(=O)NCCSCc1ccco1)S(C)(=O)=O,18µM,0,0,0,0,0
COc1ccc(Cn2nnc3c(=O)[nH]c(C4CCN(C(=O)c5ccc(C)cc5)CC4)nc32)cc1OC,0,-,-,0,-,-
CN1CCN(C(=O)c2cc(-c3ccco3)on2)CC1,0,0,0,0,0,15.1
CC(=O)C[C@H]1c2cc(F)ccc2S(=O)(=O)N1c1ccc(N(C)C)cc1,-,-,-,0,-,-
CSCCC(NC=O)C(=O)NC(C)C(=O)O (configuration not stated),-,-,-,0,-,-
C=CCn1c(NC(=O)c2ccccc2)nc2ccccc21,0,0,0,0,53,43
CCCCc1ccc(-c2ccc(C)cc2O)nc1,0[11.4 µM],0,0,0,58,25
CC(C)C1Oc2ccccc2N(CC(=O)N(Cc2ccncc2)Cc2ccco2)C1=O (configuration not stated),31.6µM,0,0,0,0,0
Cc1ccc(Oc2c(C(F)(F)F)oc3c(CN4CCC(C)CC4)c(O)ccc3c2=O)cc1,0,-,-,0,-,-
O=C(NCCOc1ccccc1)C1CCN(C(=O)Nc2ccccc2)CC1,-,-,-,0,-,-
O=C(c1csnn1)N1CCC2(CC1)CN(c1cccc(-c3ccccc3)c1)C2,-,0,-,0,-,-
SMILES,Sm TGR inh,FBPA Giardia inh,LmPK inh,TbPYK inhibitor,Shiga inhibitor,CHX counter
COc1ccc(C(=O)/C(=C/c2cccs2)c2nc3ccccc3o2)cc1,0,0,0,0,92.7,43.0
Oc1c(C=NCc2ccccc2)sc2ccccc12,0,0,0,0,91,28
CC(Oc1ccccc1)C(=O)Nc1nc2c(s1)C(=O)CC(C)(C)C2 (configuration not stated),0,0,0,0,0,0
O=C(c1cc(-c2ccc(Cl)cc2Cl)on1)N1CCN(C(=O)c2ccco2)CC1,0,-,0,0,0,0
c1ccc(CCn2cnc3ccccc32)cc1,0,0,0,0,0,29
c1ccc(SCCc2ccncc2)cc1,0,0,0,0,0,20
Nc1ccc(Cc2ccc(N)c(O)c2)cc1O,40µM,?,0,0,43,0
CCOC(=O)N1CCC(NC(=O)c2ccc(Cl)cc2)CC1,0,0,0,0,0,0
CCOC(=O)c1ccccc1Nc1cc(C)nc2nc(-c3ccco3)nn12,18µM,-,-,0,0,0
Cc1oc2cc(O)cc(O)c2c(=O)c1-c1ccc2c(c1)OCCCO2,0,0,0,0,116.0,33.6
CCOc1ccc2c(c1)c(=O)c(C(=O)c1ccc(CC)cc1)cn2CC(=O)Nc1ccccc1OC,0,-,-,0,-,-
CC1Cc2ccccc2N1C(=O)CN1C(=O)NC(C)(CCc2ccccc2)C1=O (configuration not stated),0,-,0,0,0,14
COc1cc(C=C2Cc3ccccc3C2=O)cc(OC)c1OC,-,-,-,0,-,-
